Assay [1] can be described thus: qHTS assay to identify aromatase inhibitors - cell viability counter screen (AID 743084;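 note: cells stimulated with testosterone during compound exposure; nearly all actives have a fitted effect of over 55% in size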). (qHTS replaces the single test concentration by a dilution series.)
In assay [2] the target is Aryl hydrocarbon receptor (Homo sapiens) (UniProt P35869). Kind of assay: qHTS assay to identify small molecule that activate the aryl hydrocarbon receptor (AhR) signaling pathway (AID 743085).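 For activation: HG2L7.5c1 human HepG2 liver cells with stably integrated DRE-driven firefly reporter; series mostly up to about 70 µM.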 Note: nearly all actives have a fitted effect of over 15% in size. Note: potency is the fitted concentration of half-maximal effect. In outline:
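A multiplexed format paired cell viability (CellTiter-Fluor fluorescence) with AhR-dependent luciferase output (ONE-Glo luminescence) in the same wells of HepG2 DRE-luc cells after 24 h compound exposure at 37C.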

Assay [3] can be described thus: qHTS assay to identify small molecule that activate the aryl hydrocarbon receptor (AhR) signaling pathway - cell viability counter screen (AID 743086).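 Note: HepG2 liver cells carrying the AhR DRE luciferase reporter; series mostly up to about 70 µM; nearly all actives have a fitted effect of over 45% in size.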 In outline:
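HepG2-AhR-luc (HG2L7.5c1) cells, 4000/well, treated 24 h at 37 C with compound; viability measured as CellTiter-Fluor fluorescence after 30 min in the same wells as the luciferase read.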

Assay [4] is described as follows: qHTS assay to identify small molecule antagonists of the peroxisome proliferator-activated receptor gamma (PPARg) signaling pathway - cell viability counter screen (AID 743194). Note: nearly all actives have a fitted effect of over 55% in size. Note: potency is the fitted concentration of half-maximal effect. In outline: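 Cytotoxicity counter screen in PPARg-bla HEK293H cells, same wells as reporter assay. Compounds plus 50 nM rosiglitazone (final) for 17 h at 37 C, then viability read by CellTiter-Glo luminescence.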

The nature of assay [5]: qHTS assay for small molecule agonists of the antioxidant response element (ARE) signaling pathway - cell viability counter screen (AID 743203; calls by dose curve; note: nearly all actives have a fitted effect of over 55% in size; note: potency is the fitted concentration of half-maximal effect). In outline: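 Seeded at 2,000 cells/well, ARE-bla HepG2 cells were incubated 5 hrs before compound addition. After 16 hrs of treatment at 37C with 5% CO2, CellTiter-Glo reagent was added and luminescence read 30 min later.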
Assay [6] in a line: qHTS assay for small molecule activators of the heat shock response signaling pathway - cell viability counter screen (AID 743209). Note: nearly all actives have a fitted effect of over 50% in size. In outline:
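First, HSE-bla HeLa cells were seeded at 1500 cells/well and kept overnight at 37 C. Next, compounds were pinned in and incubated 5 h. After the FRET substrate step, CellTiter-Glo was added and luminescence read 30 min later.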

Assay [7] in a line: qHTS assay to identify small molecule agonists of the peroxisome proliferator-activated receptor delta (PPARd) signaling pathway - cell viability counter screen (AID 743211). Note: nearly all actives have a fitted effect of over 55% in size. In outline: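 Tox21 library compounds, delivered in DMSO, were incubated 17 h with PPARd-bla HEK293H cells; cytotoxicity was taken from CellTiter-Glo luminescence read 30 min after reagent addition.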
For assay [8], the target named is Peroxisome proliferator-activated receptor delta (Homo sapiens) (UniProt Q03181). Briefly: qHTS assay to identify small molecule agonists of the peroxisome proliferator-activated receptor delta (PPARd) signaling pathway (AID 743212; calls by dose curve). In outline:
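Quantitative high-throughput agonist screen in a HEK293H beta-lactamase reporter line under UAS control. Compounds in DMSO, at 37 C. Fluorescence read after 2 h with FRET substrate at room temperature.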

Assay [9] can be described thus: qHTS assay to identify small molecule antagonists of the peroxisome proliferator-activated receptor delta (PPARd) signaling pathway - cell viability counter screen (AID 743213). Note: nearly all actives have a fitted effect of over 50% in size. Note: potency is the fitted concentration of half-maximal effect. In outline: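 Viability counter-screen, qHTS format: PPARd-bla HEK293H, L165041 300 nM final, 17 h compound exposure at 37 C, CellTiter-Glo luminescence after 30 min RT.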
Assay [10] has as its target Peroxisome proliferator-activated receptor delta (Homo sapiens) (UniProt Q03181). Briefly: qHTS assay to identify small molecule antagonists of the peroxisome proliferator-activated receptor delta (PPARd) signaling pathway (AID 743215; active = well fitted inhibition curve with a large enough effect in the signal ratio in the repeat runs, not every such curve was filed as active; the % refers to the signal ratio;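 note: cells stimulated with agonist L165041 at 300 nM final during compound exposure; series mostly up to about 62 µM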). In outline:
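Inhibition of L165041-driven (300 nM final) PPARd signaling is scored in HEK293H UAS-bla cells. Exposure lasts 17 h at 37 C; beta-lactamase activity is then read by FRET substrate fluorescence after 2 h at room temperature.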

Assay [11] in a line: qHTS assay to identify small molecule agonists of the farnesoid-X-receptor (FXR) signaling pathway - cell viability counter screen (AID 743218). Note: nearly all actives have a fitted effect of over 45% in size. In outline:
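Cytotoxicity counter-screen run in parallel, same wells: FXR-UAS-bla HEK 293T cells dosed 16 h at 37 C, viability read by CellTiter-Glo luminescence after 30 min at room temperature.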

Assay [12] can be described thus: qHTS assay to identify small molecule antagonists of the farnesoid-X-receptor (FXR) signaling pathway - cell viability counter screen (AID 743221; active = well fitted cell-killing curve with a large enough effect in the repeat runs, not every such curve was filed as active; note: nearly all actives have a fitted effect of over 50% in size). In outline: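 Cytotoxicity is taken from ATP luminescence (CellTiter-Glo, 30 min, room temperature) in FXR-bla HEK 293T cells previously incubated 16 h at 37 C with compound and chenodeoxycholic acid at 50 uM final.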

Assay [13] deals with Vitamin D3 receptor (Homo sapiens) (UniProt P11473). Briefly: qHTS assay to identify small molecule agonists of the vitamin D receptor (VDR) signaling pathway (AID 743222; calls by dose curve). In outline: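 Quantitative HTS agonist-mode screen: compounds in DMSO were pin-transferred onto VDR-bla cells and incubated 16 h at 37C, 5% CO2. Reporter activity was detected with LiveBLAzer B/G FRET substrate after 2 h at room temperature.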

The target is the same in assay [14]. Kind of assay: qHTS assay to identify small molecule antagonists of the vitamin D receptor (VDR) signaling pathway (AID 743223; active = well fitted inhibition curve with a large enough effect in the signal ratio in the repeat runs, not every such curve was filed as active; the % refers to the signal ratio). In outline:
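Quantitative HTS in VDR-bla reporter cells stimulated with 1alpha,25-dihydroxyvitamin D3, 3 nM final. Compound exposure 16 h, 37C, 5% CO2. Read-out: beta-lactamase FRET substrate fluorescence, 2 h RT.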

A short description of assay [15]: qHTS assay for small molecule agonists of the antioxidant response element (ARE) signaling pathway (AID 743202; active = well fitted activation curve with a large enough effect in the signal ratio in the repeat runs, not every such curve was filed as active; the % refers to the signal ratio; note: potency is the fitted concentration of half-maximal effect). In outline: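 Agonist mode reporter screen: HepG2 cells with ARE-controlled beta-lactamase are incubated with test compounds for 16 h at 37 C, and beta-lactamase activity is measured as fluorescence of cleaved B/G FRET substrate.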
Assay [16] can be described thus: qHTS assay for small molecule activators of the heat shock response signaling pathway (AID 743210; active = well fitted activation curve with a large enough effect in the signal ratio in the repeat runs, with a control signal flat, not every such curve was filed as active; the % refers to the signal ratio;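 note: HeLa cells with beta-lactamase reporter driven by heat shock elements; series mostly up to about 63 µM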). In outline:
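Quantitative high-throughput format using an engineered HeLa line in which heat shock response elements drive beta-lactamase; after 5 h with compound, cells received a B/G FRET substrate and fluorescence was read.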

For assay [17], the target named is Bile acid receptor (Homo sapiens) (UniProt Q96RI1). Kind of assay: qHTS assay to identify small molecule antagonists of the farnesoid-X-receptor (FXR) signaling pathway (AID 743217; active = well fitted inhibition curve with a large enough effect in the signal ratio in the repeat runs, not every such curve was filed as active; the % refers to the signal ratio). In outline:
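Antagonist mode against 50 uM (final) chenodeoxycholic acid stimulation in FXR-bla HEK 293T cells, 16 h at 37 °C. Inhibition detected as reduced beta-lactamase activity via LiveBLAzer B/G FRET fluorescence after 2 h at room temperature.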

Assay [18] has the same target. Kind of assay: qHTS assay to identify small molecule agonists of the farnesoid-X-receptor (FXR) signaling pathway (AID 743220; active = well fitted activation curve with a large enough effect in the signal ratio in the repeat runs, not every such curve was filed as active; the % refers to the signal ratio). In outline:
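Beta-lactamase reporter under UAS control in GeneBLAzer FXR HEK 293T cells (5000/well) measured with LiveBLAzer FRET substrate after 2 h at room temperature. Compound exposure lasted 16 h at 37C.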

The target of assay [19] is Peroxisome proliferator-activated receptor gamma (Homo sapiens) (UniProt P37231). Kind of assay: qHTS assay to identify small molecule agonists of the peroxisome proliferator-activated receptor gamma (PPARg) signaling pathway (AID 743094; active = well fitted activation curve with a large enough effect in the signal ratio in the repeat runs, not every such curve was filed as active; the % refers to the signal ratio). In outline: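 Quantitative HTS agonist mode: stable HEK293H line with UAS-beta-lactamase reporter under PPARg control, 17 h compound exposure at 37C, fluorescence after 1 h FRET substrate loading at room temperature.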

The target is the same in assay [20]. Briefly: qHTS assay to identify small molecule antagonists of the peroxisome proliferator-activated receptor gamma (PPARg) signaling pathway (AID 743191; calls by dose curve; note: nearly all actives have a fitted effect of over 30% in size; note: potency is the fitted concentration of half-maximal effect). In outline:
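GeneBLAzer PPARg UAS-bla HEK293H cells, 5 h post-plating, exposed to compounds 17 h at 37C. LiveBLAzer B/G FRET substrate added for 1 h at room temperature; beta-lactamase reporter read by fluorescence intensity.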

The structures appear in SMILES notation. Where “and” joins values, the source holds several entries; their conditions need not be identical. Identical values can stand only once. Inconclusive results are not listed. The source holds several records for some structures; these can differ, active in one and inactive in another. Calls of active or inactive are those of the source. Unless noted, calls come from the whole dose curve; as a rule, active = well fitted curve in the direction sought with a large enough effect in the repeat runs; inconclusive = weak or mixed curves; inactive = no such curve, though single readings can be large; an effect the other way counts as inactive or inconclusive.

Chain of Peroxisome proliferator-activated receptor delta (Homo sapiens) (Q03181 whole entry, looked up): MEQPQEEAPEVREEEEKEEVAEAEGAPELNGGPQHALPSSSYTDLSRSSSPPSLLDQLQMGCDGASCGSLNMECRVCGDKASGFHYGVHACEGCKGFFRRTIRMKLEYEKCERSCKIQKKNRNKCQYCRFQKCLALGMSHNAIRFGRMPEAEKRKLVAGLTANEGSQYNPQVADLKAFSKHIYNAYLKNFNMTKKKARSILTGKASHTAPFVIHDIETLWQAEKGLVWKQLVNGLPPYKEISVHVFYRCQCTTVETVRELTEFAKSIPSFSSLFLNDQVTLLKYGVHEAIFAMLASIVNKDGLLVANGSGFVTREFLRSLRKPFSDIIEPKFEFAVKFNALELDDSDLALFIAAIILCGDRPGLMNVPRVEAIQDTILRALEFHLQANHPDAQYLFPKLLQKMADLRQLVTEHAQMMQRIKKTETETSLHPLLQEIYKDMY
Chain of Bile acid receptor (Homo sapiens) (Q96RI1 whole entry, looked up): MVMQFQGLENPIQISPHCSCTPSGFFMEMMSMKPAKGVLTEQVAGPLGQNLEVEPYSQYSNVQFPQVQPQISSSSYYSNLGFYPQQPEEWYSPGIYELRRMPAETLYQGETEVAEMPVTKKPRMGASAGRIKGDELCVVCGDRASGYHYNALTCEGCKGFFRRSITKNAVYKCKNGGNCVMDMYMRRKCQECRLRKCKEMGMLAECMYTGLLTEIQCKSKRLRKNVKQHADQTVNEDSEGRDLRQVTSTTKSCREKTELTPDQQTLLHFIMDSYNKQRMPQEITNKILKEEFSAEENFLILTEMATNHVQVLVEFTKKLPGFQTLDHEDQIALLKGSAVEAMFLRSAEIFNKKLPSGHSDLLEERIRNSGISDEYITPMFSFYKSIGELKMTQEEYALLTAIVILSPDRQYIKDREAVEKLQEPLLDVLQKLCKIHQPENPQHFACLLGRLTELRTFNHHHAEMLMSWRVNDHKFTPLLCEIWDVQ
Chain of Peroxisome proliferator-activated receptor gamma (Homo sapiens) (P37231 whole entry, looked up): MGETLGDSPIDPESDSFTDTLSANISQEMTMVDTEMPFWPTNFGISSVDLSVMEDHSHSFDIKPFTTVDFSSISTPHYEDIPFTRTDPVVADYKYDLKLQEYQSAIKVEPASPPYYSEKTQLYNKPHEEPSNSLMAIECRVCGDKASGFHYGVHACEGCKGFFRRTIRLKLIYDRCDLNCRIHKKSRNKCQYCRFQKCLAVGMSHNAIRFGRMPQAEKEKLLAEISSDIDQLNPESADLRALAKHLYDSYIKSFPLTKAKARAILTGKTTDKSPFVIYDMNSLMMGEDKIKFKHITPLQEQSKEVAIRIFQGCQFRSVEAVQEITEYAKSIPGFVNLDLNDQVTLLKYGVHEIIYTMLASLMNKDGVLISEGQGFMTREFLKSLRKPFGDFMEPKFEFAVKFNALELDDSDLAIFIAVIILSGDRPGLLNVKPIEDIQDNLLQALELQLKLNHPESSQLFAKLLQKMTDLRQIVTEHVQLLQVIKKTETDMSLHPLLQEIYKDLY
Chain of Aryl hydrocarbon receptor (Homo sapiens) (P35869 whole entry, looked up): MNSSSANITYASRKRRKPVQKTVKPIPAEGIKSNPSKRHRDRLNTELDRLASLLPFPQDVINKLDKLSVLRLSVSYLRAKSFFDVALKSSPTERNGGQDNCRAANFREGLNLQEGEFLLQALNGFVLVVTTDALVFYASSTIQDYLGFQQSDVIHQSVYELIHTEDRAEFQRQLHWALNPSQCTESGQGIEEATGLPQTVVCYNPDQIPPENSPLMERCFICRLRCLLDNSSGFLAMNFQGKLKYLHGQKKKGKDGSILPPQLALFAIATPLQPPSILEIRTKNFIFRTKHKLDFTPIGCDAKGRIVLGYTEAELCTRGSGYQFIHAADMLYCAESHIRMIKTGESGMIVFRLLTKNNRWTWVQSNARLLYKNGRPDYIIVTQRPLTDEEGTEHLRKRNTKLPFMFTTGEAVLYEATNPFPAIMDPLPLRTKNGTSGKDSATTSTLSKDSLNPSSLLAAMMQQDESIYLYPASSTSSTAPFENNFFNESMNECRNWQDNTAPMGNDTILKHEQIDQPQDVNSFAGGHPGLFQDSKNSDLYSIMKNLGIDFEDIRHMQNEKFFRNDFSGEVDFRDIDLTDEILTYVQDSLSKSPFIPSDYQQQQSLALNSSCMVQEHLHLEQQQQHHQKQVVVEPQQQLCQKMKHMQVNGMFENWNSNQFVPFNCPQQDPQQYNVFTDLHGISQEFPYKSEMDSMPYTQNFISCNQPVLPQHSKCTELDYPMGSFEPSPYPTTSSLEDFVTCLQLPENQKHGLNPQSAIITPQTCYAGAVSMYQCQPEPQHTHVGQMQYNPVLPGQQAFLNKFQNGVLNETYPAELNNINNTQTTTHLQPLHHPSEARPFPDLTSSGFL
Chain of Vitamin D3 receptor (Homo sapiens) (P11473 whole entry, looked up): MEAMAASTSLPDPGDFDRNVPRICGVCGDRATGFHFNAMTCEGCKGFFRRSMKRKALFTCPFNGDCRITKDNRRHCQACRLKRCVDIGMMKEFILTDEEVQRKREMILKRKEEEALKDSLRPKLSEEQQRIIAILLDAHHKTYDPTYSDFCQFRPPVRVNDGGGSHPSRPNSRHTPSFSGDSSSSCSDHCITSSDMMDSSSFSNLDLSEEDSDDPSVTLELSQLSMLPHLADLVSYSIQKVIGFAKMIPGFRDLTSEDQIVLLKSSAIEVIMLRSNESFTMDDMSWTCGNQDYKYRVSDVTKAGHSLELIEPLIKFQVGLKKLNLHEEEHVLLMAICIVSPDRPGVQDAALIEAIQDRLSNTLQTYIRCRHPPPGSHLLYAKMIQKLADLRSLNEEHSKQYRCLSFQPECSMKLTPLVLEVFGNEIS

Consider `ClC1=C(Cl)C(Cl)(Cl)C(Cl)=C1Cl`, for which the Potency result in assay [1], in assay [2], in [3], in [6], in [7] and in assay [9] was “inactive” throughout. The Potency result in [11], in assay [12], in assay [13] and in [14] was “inactive” each time. Moreover, the Potency was 2.2 µM (active) and 3.09 µM (active) in assay [4]; 13.8 µM (active) and 12.2 µM (active) in assay [5]. The outcome in [8] and in assay [10] was inactive.

In the case of `Cc1cc(Cc2ccc(N)c(C)c2)ccc1N`, the Potency entry in assay [3], in assay [4], in assay [15], in assay [5], in assay [6] and in assay [7] was “inactive” each time. Moreover, the Potency result in [9], in [11] and in [12] was “inactive” each time. Besides, the compound was classed as inactive in [16], in [17] and in [18].

With `CCCCNC(N)=O`, the Potency result in [1], in assay [3], in [20], in assay [4], in assay [15] and in assay [5] was “inactive” throughout. The Potency entry in assay [6], in [7], in assay [9], in assay [11], in assay [12] and in [13] was “inactive” in each case. In [14], the Potency result is “inactive”. For the same compound, the compound was classed as inactive in [19], in assay [16], in assay [8], in [10], in assay [17] and in assay [18].

For the compound `Cc1cc(NS(=O)(=O)c2ccc(N)cc2)no1`, the Potency result in [1], in assay [3], in assay [15], in [5], in assay [6] and in assay [7] was “inactive” in each case. Besides, the Potency entry in assay [9], in assay [11], in assay [12], in assay [13] and in [14] was “inactive” throughout. Besides, the result in assay [16], in [17] and in assay [18] was inactive.

As to `O=C(O)c1ccc([N+](=O)[O-])cc1`, the Potency result in [1], in [2], in assay [3], in [4], in assay [15] and in assay [5] was “inactive” in each case. In addition, the Potency entry in assay [6], in assay [7], in [9], in assay [11], in [12] and in [13] was “inactive” throughout. Besides, in assay [14], the Potency result is “inactive”. The call in assay [16], in [8], in assay [10], in assay [17] and in assay [18] was inactive.

Consider `CC#C[C@]1(O)CC[C@H]2[C@@H]3CCC4=CC(=O)CCC4=C3[C@@H](c3ccc(N(C)C)cc3)C[C@@]21C`, for which the Potency result in assay [1], in [2], in assay [3], in assay [5], in assay [6] and in [9] was “inactive” each time. The Potency entry in assay [12] was “inactive”.

On to `CCCCC(CC)COC(=O)CCCCCCCC(=O)OCC(CC)CCCC` (stereo unspecified), for which the Potency entry in assay [3], in [4], in assay [15], in [5], in assay [6] and in assay [7] was “inactive” each time. In addition, the Potency entry in assay [9], in [11] and in assay [12] was “inactive” each time. Also, the result in [16], in assay [8], in assay [10], in [17] and in assay [18] was inactive.

Take `Oc1c(Cl)cc(Cl)c(Cl)c1Cl`: the Potency result in assay [1], in assay [3], in [5], in assay [6], in assay [7] and in assay [9] was “inactive” in each case. The Potency entry in assay [12] and in assay [13] was “inactive” throughout. Also, the call in [19], in assay [10] and in [18] was inactive. Also, the Potency in assay [20] was 17 µM (active).

As to `Oc1ccc2ccccc2c1`, the Potency entry in assay [1], in [3], in assay [5], in assay [6], in [7] and in [11] was “inactive” throughout. Also, the Potency entry in [12], in assay [13] and in assay [14] was “inactive” throughout. The Potency was 49.7 µM (active) and 27.3 µM (active) in assay [2]; 35.2 µM (active) and 21.7 µM (active) in assay [15]; “inactive and 3.89 µM (active)” in assay [9]. In assay [16], the outcome was inactive.

For the compound `NC(=O)NNc1ccccc1`, the Potency result in assay [1], in [2], in assay [3], in assay [15], in [5] and in [6] was “inactive” throughout. Further, the Potency entry in [7], in [9], in [11], in assay [12], in assay [13] and in assay [14] was “inactive” throughout. In addition, the compound was called inactive in [16].

The values above are taken from PubChem BioAssay (Tox21).
